Data taken from PubChem BioAssay AID1159580 (chemical genetic matrix, 2015).
In all, about 5,500 compounds went through this assay and about 2,000 (36%) were called active. Roughly 18% stayed inconclusive and do not appear here. Cut-off read from the data, not from the text of the source: active = normalized growth mostly below about 0.91 (no sharp cut-off); inconclusive = no clear call, values can overlap the other calls; inactive = mostly above about 0.92. This is one part of the list.

Experiment: chemical genetic growth profiling, strain panel (AID 1159580);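 note: tested at 20 µM; growth read once vehicle control cultures reached saturation at 30 °C; 1 = growth at the plate median or of vehicle wells; lower values mean less growth of the strain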
Conditions: S. cerevisiae deletion strains, growth OD
[1] = locus YHR030C, strain SLT2, stronger effect = lower value
[2] = locus YJL095W, strain BCK1, stronger effect = lower value

Measured: normalized growth

C[C@]12CCC3C(CC[C@H]4C[C@H](O)CC[C@]34C)C1CCC2=O (stereo partly specified)
inactive: locus YLR113W, strain HOG1, stronger effect = lower value 0.912 | locus YNL183C, strain NPR1, stronger effect = lower value 0.837 | locus YOR231W, strain MKK1, stronger effect = lower value 0.861 | locus YPL256C, strain CLN2, stronger effect = lower value 0.853
active: [1] 0.63 | locus YHR079C, strain IRE1, stronger effect = lower value 0.831 | [2] 0.736 | locus YJR066W, strain TOR1, stronger effect = lower value 0.815

CC(C)CCCC(C)C1CCC2C3CCC4CC(=O)CCC4(C)C3CCC12C (stereo unspecified)
inactive: locus YAL013W, strain DEP1, stronger effect = lower value 1.01 | locus YBR021W, strain FUR4, stronger effect = lower value 1.02 | locus YBR229C, strain ROT2, stronger effect = lower value 1 | locus YCL029C, strain bik1, stronger effect = lower value 1.02 | locus YDL035C, strain GPR1, stronger effect = lower value 1.06 | locus YDL074C, strain BRE1, stronger effect = lower value 1.07 | locus YDL101C, strain DUN1, stronger effect = lower value 1.02 | locus YDL134C, strain PPH21, stronger effect = lower value 1.03 | locus YDL185W, strain tfp1, stronger effect = lower value 1.01 | locus YDL192W, strain arf1, stronger effect = lower value 1.05 | locus YDR101C, strain arx1, stronger effect = lower value 1.02 | locus YDR150W, strain NUM1, stronger effect = lower value 1 | locus YDR162C, strain NBP2, stronger effect = lower value 1.05 | locus YDR318W, strain mcm21, stronger effect = lower value 1.01 | locus YDR388W, stronger effect = lower value 1.02 | locus YDR502C, strain sam2, stronger effect = lower value 1.01 | locus YEL061C, strain CIN8, stronger effect = lower value 1.02 | locus YER110C, stronger effect = lower value 1.02 | locus YER155C, strain BEM2, stronger effect = lower value 1 | locus YER167W, strain BCK2, stronger effect = lower value 1 | locus YGL078C, strain dbp3, stronger effect = lower value 1.02 | locus YGL086W, strain mad1, stronger effect = lower value 1.02 | locus YGL248W, strain PDE1, stronger effect = lower value 1.04 | locus YGR078C, strain PAC10, stronger effect = lower value 1.03 | locus YGR135W, strain pre9, stronger effect = lower value 1.03 | locus YGR252W, strain gcn5, stronger effect = lower value 1 | [1] 1.02 | locus YHR079C, strain IRE1 (second series), stronger effect = lower value 1 | locus YHR094C, strain hxt1, stronger effect = lower value 1.04 | locus YHR129C, strain ARP1, stronger effect = lower value 1.02 | locus YHR200W, strain rpn10, stronger effect = lower value 1.01 | locus YIL066C, strain RNR3, stronger effect = lower value 1.05 | locus YIL073C, strain SPO22, stronger effect = lower value 1.11 | locus YIL125W, strain kgd1, stronger effect = lower value 1.01 | locus YIR030C, strain dcg1, stronger effect = lower value 1.02 | [2] 1.06 | locus YJL134W, strain LCB3, stronger effect = lower value 1.01 | locus YJL168C, strain set2, stronger effect = lower value 1.01 | locus YJL187C, strain SWE1 (second series), stronger effect = lower value 1.03 | locus YJR043C, strain POL32, stronger effect = lower value 1.02 | locus YJR075W, strain HOC1, stronger effect = lower value 1.03 | locus YKL009W, strain mrt4, stronger effect = lower value 1.06 | locus YKL068W, stronger effect = lower value 1.01 | locus YKL085W, strain MDH1 (second series), stronger effect = lower value 1.02 | locus YKL085W, strain MDH1, stronger effect = lower value 1.02 | locus YKL190W, strain CNB1, stronger effect = lower value 1 | locus YKR001C, strain vps1, stronger effect = lower value 1.09 | locus YLR039C, strain RIC1, stronger effect = lower value 1.08 | locus YLR058C, strain SHM2, stronger effect = lower value 1.03 | locus YLR102C, strain apc9, stronger effect = lower value 1.02 | locus YLR262C, strain YPT6, stronger effect = lower value 1.09 | locus YLR268W, strain sec22, stronger effect = lower value 1.06 | locus YLR330W, strain CHS5, stronger effect = lower value 1.02 | locus YLR342W, strain FKS1 (second series), stronger effect = lower value 1.06 | locus YLR371W, strain rom2, stronger effect = lower value 1.01 | locus YLR418C, strain cdc73, stronger effect = lower value 1.05 | locus YML016C, strain PPZ1, stronger effect = lower value 1.02 | locus YML032C, strain rad52, stronger effect = lower value 1.02 | locus YML124C, strain tub3, stronger effect = lower value 1.01 | locus YMR078C, strain ctf18, stronger effect = lower value 1.01 | locus YMR223W, strain ubp8, stronger effect = lower value 1.04 | locus YMR263W, strain SAP30, stronger effect = lower value 1.02 | locus YMR307W, strain GAS1, stronger effect = lower value 1.19 | locus YNL067W, strain RPL9B, stronger effect = lower value 1.02 | locus YNL128W, strain TEP1, stronger effect = lower value 1.06 | locus YNL153C, strain GIM3, stronger effect = lower value 1.03 | locus YNL233W, strain BNI4, stronger effect = lower value 1 | locus YNL250W, strain rad50, stronger effect = lower value 1.02 | locus YNL271C, strain bni1, stronger effect = lower value 1.01 | locus YNL298W, strain CLA4, stronger effect = lower value 1.01 | locus YNL307C, strain MCK1, stronger effect = lower value 1.01 | locus YNL322C, strain KRE1, stronger effect = lower value 1.01 | locus YNR052C, strain pop2, stronger effect = lower value 1.01 | locus YOL012C, strain htz1 1.43 | locus YOL147C, strain pex11, stronger effect = lower value 1.01 | locus YOR061W, strain CKA2, stronger effect = lower value 1.04 | locus YOR069W, strain VPS5, stronger effect = lower value 1.01 | locus YOR136W, strain idh2, stronger effect = lower value 1.02 | locus YOR144C, strain elg1, stronger effect = lower value 1.01 | locus YOR184W, strain ser1, stronger effect = lower value 1.07 | locus YOR316C, strain cot1, stronger effect = lower value 1.02 | locus YPL055C, strain LGE1, stronger effect = lower value 1.03 | locus YPL241C, strain CIN2, stronger effect = lower value 1.01 | locus YPR119W, strain clb2, stronger effect = lower value 1.01 | locus YPR141C, strain kar3, stronger effect = lower value 1.02 | locus YPR163C, strain tif3, stronger effect = lower value 1.03 | locus YPR167C, strain met16, stronger effect = lower value 1.02 | strain wtn01, stronger effect = lower value 1.04
